From PubChem
ST2 inh: inhibitors of human ST2 (IL1RL1) binding to IL-33, primary screen, biochemical, AlphaLISA; Interleukin-1 receptor-like 1 (Homo sapiens), Q01638; AlphaLISA ST2-Fc/biotin-IL-33 interaction, 1 h; inhibition, % for hits at 17 µM; actives 2.3% (n = 78,000); AID 1259354, 2018; in the data active means inhibition above about 30%
Target sequence (Q01638 whole entry, looked up): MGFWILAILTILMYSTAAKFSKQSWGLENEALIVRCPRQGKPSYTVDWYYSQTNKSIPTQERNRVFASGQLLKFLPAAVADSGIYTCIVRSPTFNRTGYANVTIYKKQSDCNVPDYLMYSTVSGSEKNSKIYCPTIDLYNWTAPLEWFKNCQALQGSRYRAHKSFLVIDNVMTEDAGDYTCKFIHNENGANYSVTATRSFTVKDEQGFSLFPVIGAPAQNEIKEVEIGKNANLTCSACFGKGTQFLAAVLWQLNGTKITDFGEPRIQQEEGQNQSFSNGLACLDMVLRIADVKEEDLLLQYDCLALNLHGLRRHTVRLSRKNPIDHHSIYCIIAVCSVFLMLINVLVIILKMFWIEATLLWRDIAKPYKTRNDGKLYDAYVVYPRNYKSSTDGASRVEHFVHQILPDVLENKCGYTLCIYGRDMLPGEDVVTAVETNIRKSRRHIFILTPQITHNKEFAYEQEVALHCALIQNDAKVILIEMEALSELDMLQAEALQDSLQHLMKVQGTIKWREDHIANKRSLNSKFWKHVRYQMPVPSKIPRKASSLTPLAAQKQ
Hits are given with their value; ! = a repeat was not active. The full list was thinned out, with hits kept by preference.

`CCN1CCCC1CN(CC1CCN(CCOC)CC1)C(=O)c1sccc1C` (configuration not stated) gave ST2 inh inactive.
CC(O)CNc1ccc(C(F)(F)F)cc1[N+](=O)[O-] (configuration not stated) was read as ST2 inh inactive.
`O=C(Nc1nc(-c2cc3ccccc3oc2=O)cs1)c1c(F)cccc1F` gave ST2 inh inactive.
For O=[N+]([O-])c1ccc(-n2ccc3ccccc32)cc1 the results were ST2 inh 32%.
CC(=O)Nc1ccc2cccccc1-2 was read as ST2 inh 56%.
`CCOc1ccc(NC(=O)COc2ccc(Cl)cc2)cc1` gave ST2 inh inactive.
O=C(O)CCCC[C@@H]1CCSS1 was read as ST2 inh inactive.
Cc1ccc(-c2csc(/C(C#N)=C/c3ccco3)n2)cc1 was read as ST2 inh 63%.
Screening CC1=NN(c2cccc(Br)c2)C(=O)/C1=C\c1ccc(N(C)C)cc1 returned ST2 inh inactive.
For O=C(c1cc2n(n1)CCN(Cc1cnc(-c3ccco3)nc1)C2)N1CCCC1 the results were ST2 inh inactive.
COc1ccc(/C=c2\sc3n(c2=O)CN(c2ccc(C)cc2)CN=3)cc1 was read as ST2 inh 31%.
For O=C(NCCN1CCCCCC1)c1ccc2c(c1)NC(=O)C(N1CCOCC1)S2 (configuration not stated) the results were ST2 inh inactive.
CCOC(=O)C1(CC2CCCCO2)CCN(C(=O)C#Cc2ccccc2)CC1 (configuration not stated) was read as ST2 inh inactive.
Screening COc1ccccc1C(=O)N/C(=C\c1ccc2c(c1)OCO2)C(=O)NCc1ccccc1 returned ST2 inh inactive.
O=C(c1ccccc1F)N1CCN=C1SCc1ccc(Br)cc1 was read as ST2 inh inactive.
Screening O=C(CCCn1c(=O)c2sccc2n(Cc2ccc(F)cc2)c1=O)NCc1ccco1 returned ST2 inh 30%!.
For CCc1ccc(S(=O)(=O)N2CCCN(S(=O)(=O)c3ccc(CC)cc3)CC2)cc1 the results were ST2 inh inactive.
`COc1ccc(C2=N/C(=C\c3cccc(OC)c3OC)C(=O)O2)cc1[N+](=O)[O-]` gave ST2 inh inactive.
`Cc1cccc(C)c1NC(=O)NC1CCCCC1` gave ST2 inh inactive.
`COc1cc(/C=C/C(=O)O)cc(OC)c1OC` gave ST2 inh inactive.
CCCCOC(=O)C1=C(C)Nc2nnnn2C1c1cccc(OC)c1 (configuration not stated) was read as ST2 inh inactive.
Screening O=[N+]([O-])c1cc(C(F)(F)F)ccc1N1CCN(S(=O)(=O)c2ccccc2)CC1 returned ST2 inh inactive.
Screening COc1ccc2c(=O)c(-c3ccc(F)cc3)c(C)oc2c1 returned ST2 inh inactive.
For CCOC(=O)c1[nH]c2ccccc2c1NC(=O)C(C)(C)Oc1ccc(Cl)cc1 the results were ST2 inh inactive.
CN(C)c1ccc(C2SCCN2C(=O)c2ccc([N+](=O)[O-])cc2)cc1 (configuration not stated) was read as ST2 inh 30%.
`COCCCNC(=O)c1cc2c(=O)n3cccc(C)c3nc2n1C` gave ST2 inh inactive.
Screening O=C(Nc1sc2c(c1C(=O)NCC1CCCO1)CCCC2)c1ccccc1Br (configuration not stated) returned ST2 inh inactive.
Screening COc1cc(/C=C2/SC(N3CCC(C)CC3)=NC2=O)cc(OC)c1OC returned ST2 inh inactive.
Screening CCc1ccc(NC(=O)C2c3cc(OC)c(OC)cc3C(=O)N(C)C2c2cccs2)cc1 (configuration not stated) returned ST2 inh inactive.
`CN(CCCc1cnn(C)c1)c1nc(-c2cccnc2)nc2c1cnn2C` gave ST2 inh 30%.
CC(=O)c1ccc(N2CN=c3s/c(=C\c4cccnc4)c(=O)n3C2)cc1 was read as ST2 inh inactive.
Screening CC(C(=O)O)n1c(Cc2ccccc2)n[nH]c1=O (configuration not stated) returned ST2 inh inactive.
Screening O=C(Nc1ccc2nc(-c3ccccn3)c(-c3ccccn3)nc2c1)N1CCOCC1 returned ST2 inh inactive.
For CC(=O)N1C(=N)S/C(=C/c2cc3ccc(C)cc3nc2N2CCOCC2)C1=O the results were ST2 inh inactive.
Screening CCOc1ccc(C(=O)N(c2ccc(C(C)C)cc2)C2C=CS(=O)(=O)C2)cc1OCC (configuration not stated) returned ST2 inh inactive.
For CC12CCC3C1C(c1c(cc(O)c(C(=O)c4ccccc4)c1O)O2)C3(C)C (configuration not stated) the results were ST2 inh 31%.
For NC(=O)C(=O)NC1CCCN(Cc2ccc(F)cc2)C1 (configuration not stated) the results were ST2 inh inactive.
Screening COC(=O)c1ccc(NC(=O)c2ccc(=O)n(Cc3ccc(Cl)cc3)c2)cc1 returned ST2 inh inactive.
CCOC(=O)C1(Cc2ccccc2)CCCN(C(=O)C#Cc2ccccc2)C1 (configuration not stated) was read as ST2 inh 42%.
Screening COC(=O)c1cc(-c2cc(OC)ccc2F)c[nH]1 returned ST2 inh inactive.
Screening N[C@@H]1CC[C@@H](NS(=O)(=O)c2cccc(Oc3ccccc3)c2)C1 returned ST2 inh inactive.
Screening COc1cccc(/C=C2/C(=O)NN(c3ccc(C)c(Cl)c3)C2=O)c1OCC#N returned ST2 inh inactive.
For CC1=C(C(=O)Nc2ccccn2)C(c2cccs2)C2=C(CC(C)(C)CC2=O)N1 (configuration not stated) the results were ST2 inh inactive.
Screening O=C(c1ccccc1F)N1CCN=C1SCc1ccc(Cl)cc1 returned ST2 inh inactive.
For CCn1cc2c(c1-c1ccc(OC)cc1)c(=O)n(C)c(=O)n2C the results were ST2 inh inactive.
Screening COCC1(C(=O)NCc2ccc(N3CCCC3=O)cc2)CCC1 returned ST2 inh inactive.
`Cc1cc(C)n(C)c(=O)c1C(=O)N1CCCC(CCc2ccc(F)c(F)c2)C1` (configuration not stated) gave ST2 inh inactive.
CCCC(=O)N1c2ccccc2NC2=C(C(=O)CCC2)C1c1ccc(C)cc1 (configuration not stated) was read as ST2 inh inactive.
COc1ccc(-c2nc3s/c(=C\c4cc(C)c(O)c(C)c4)c(=O)n3n2)cc1 was read as ST2 inh 36.0%.
`CC(=O)N1CCc2cc(S(=O)(=O)Nc3cccc([N+](=O)[O-])c3)ccc21` gave ST2 inh inactive.
`COc1ccc(NC(=O)C(Cl)(Cl)Cl)c([N+](=O)[O-])c1` gave ST2 inh 34%.
`CS(=O)(=O)N1CCN(c2ccc([N+](=O)[O-])c(NCCN3CCOCC3)c2)CC1` gave ST2 inh inactive.
Cc1ccccc1C1=N/C(=C\C=C\c2ccccc2)C(=O)O1 was read as ST2 inh 42%.
Screening O=C(Nc1ccc(Cc2ccncc2)cc1)c1ccc([N+](=O)[O-])cc1Cl returned ST2 inh inactive.
`Cc1ccc2c(-c3cc4c(n(CC5CC5)c3=O)CCN(C(=O)c3cncs3)C4)cccc2n1` gave ST2 inh inactive.
O=[N+]([O-])c1ccc(S(=O)(=O)n2nnc3ccccc32)cc1 was read as ST2 inh inactive.
Screening O=C(Nc1ccc(F)cc1Cl)C1c2ccccc2C(=O)N2CCc3ccccc3C12 (configuration not stated) returned ST2 inh inactive.
